Only some compounds are listed: those with a hit (about 18% of all), similar ones and a draw of the others.
TGFb inhibitor = qHTS for Inhibitors of TGF-b; AID 588855, 2011; HepG2 CAGA-GFP TGF-b/SMAD3 reporter, GFP fluorescence, 18 h; TGF-beta stimulated, 500 pg/mL final; Potency, µM (doses to about 46.1 µM), without a hit: at the top dose activity, negative = inhibition, hits mostly inhibitors; 410,000 tested, 1.2% active; further: potency means the concentration at half of the fitted maximal effect; on the % scale 0 is the no-effect control and ±100 the full control effect; nearly all actives have a fitted effect of over 65% in size
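HEPG2 CAGA-GFP cells (1000/well, DMEM with 1% FBS) were pre-incubated 2 h at 37 degrees C, given compound by pin tool, then stimulated with TGF-beta at 500 pg/mL final for 18 h before per-cell GFP fluorescence imaging.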
IL1B secr inh = qHTS for Inhibitors of Inflammasome Signaling: IL-1-beta AlphaLISA Primary Screen. THP-1 LPS/ATP IL-1B secretion, AlphaLISA, 16 h; stronger effect = lower value. activity change, % at 57.5 µM. 360,000 tested, 4.7% active. AID 743279, 2014; in the data active means activity change below about -50%; inconclusive means mostly about -30% to -49%; further: on the % scale 0 is the no-effect control and ±100 the full control effect
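THP-1 cells pretreated 1 hr with compounds (up to 57.5 uM final), then stimulated with LPS (250 ng/mL final) plus ATP (1.25 mM final); secreted IL-1B measured by AlphaLISA after 16 hr, decreased signal indicating inhibition.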
DT40 TDP1 CPT = qHTS for Inhibitors of human tyrosyl-DNA phosphodiesterase 1 (TDP1): qHTS in cells in presence of CPT; chicken DT40 Tdp1-/-;hTDP1 cells + 20 nM CPT, ATP luminescence, 48 h; Potency, µM (doses to about 46.2 µM), for inactives: at the highest dose activity change, negative = growth inhibition, most hits filed as inhibitors; 420,000 tested, 12% active; further: potency means the concentration at half of the fitted maximal effect; on the % scale 0 is the no-effect control and ±100 the full control effect; nearly all actives have a fitted effect of over 55% in size
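Chicken DT40 Tdp1-/- cells stably complemented with human TDP1 were seeded at 400 cells/well in medium containing 20 nM camptothecin, exposed to pin-transferred compounds, and grown at 37 °C for at least 48 hr. Viability was read as ATP luminescence.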
DT40 TDP1 no CPT = qHTS for Inhibitors of human tyrosyl-DNA phosphodiesterase 1 (TDP1): qHTS in cells in absence of CPT; DT40 Tdp1-/- hTDP1 cells, no CPT, ATP luminescence, 48 h; Potency, µM (top dose mostly 46.2 µM), inactives show at the highest dose activity change, negative = growth inhibition, usual class: inhibitors; 420,000 tested, 15% active; further: potency means the concentration at half of the fitted maximal effect; on the % scale 0 is the no-effect control and ±100 the full control effect; nearly all actives have a fitted effect of over 55% in size
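Growth of hTDP1-complemented DT40 Tdp1-knockout cells is measured by ATP luminescence after at least 48 hr compound exposure at 37 °C, with DMSO substituting for the 20 nM CPT used in the parallel screen.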
TDP1 inh = qHTS Assay for Inhibitors of Tyrosyl-DNA Phosphodiesterase (TDP1); recombinant TDP1, AlphaScreen DNA substrate cleavage; Potency, µM (doses to about 130 µM), without a hit: at the highest dose activity change, negative = inhibition, usual class: inhibitors; 350,000 tested, 0.28% active; AID 485290, 2010; further: potency means the concentration at half of the fitted maximal effect; on the % scale 0 is the no-effect control and ±100 the full control effect; nearly all actives have a fitted effect of over 40% in size
Target sequence (Q9NUW8 whole entry, looked up): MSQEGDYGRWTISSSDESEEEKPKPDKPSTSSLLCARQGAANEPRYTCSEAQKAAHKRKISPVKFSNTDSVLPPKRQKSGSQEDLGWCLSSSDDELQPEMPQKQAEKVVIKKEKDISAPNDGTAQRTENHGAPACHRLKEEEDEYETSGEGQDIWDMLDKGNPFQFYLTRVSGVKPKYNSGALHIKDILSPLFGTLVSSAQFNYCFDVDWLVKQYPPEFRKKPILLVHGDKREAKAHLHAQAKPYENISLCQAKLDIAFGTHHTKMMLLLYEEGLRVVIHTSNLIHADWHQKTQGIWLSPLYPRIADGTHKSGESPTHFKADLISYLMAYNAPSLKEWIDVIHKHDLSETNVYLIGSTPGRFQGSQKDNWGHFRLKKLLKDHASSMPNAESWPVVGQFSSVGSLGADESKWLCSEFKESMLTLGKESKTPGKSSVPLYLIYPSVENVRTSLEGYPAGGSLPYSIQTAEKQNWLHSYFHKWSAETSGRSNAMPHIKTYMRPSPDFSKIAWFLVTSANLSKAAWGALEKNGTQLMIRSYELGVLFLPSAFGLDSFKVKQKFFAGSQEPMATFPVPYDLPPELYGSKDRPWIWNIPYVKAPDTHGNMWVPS
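Signal: AlphaScreen proximity between streptavidin donor and anti-FITC acceptor beads on intact substrate. Reaction: Tdp1 1 nM, substrate 15 nM final, 5 min RT after 15 min compound preincubation.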
HepG2 tox = qHTS for Inhibitors of TGF-b: Cytotox Counterscreen; HepG2 CAGA-GFP viability, ATP luminescence, 18 h; Potency, µM (titrated, usually from 46.1 µM), for inactives: top-dose activity change, negative = cytotoxicity, hits mostly cytotoxic; 410,000 tested, 0.76% active; further: potency means the concentration at half of the fitted maximal effect
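CellTiter-Glo luminescence gave cytotoxicity after 18 hours at 37 degrees C. The cells were HepG2 CAGA-GFP in 1% FBS DMEM, stimulated with 500 pg/mL TGF-beta after compound addition. %Activity was normalised to no-cell wells (complete cell-killing) and DMSO (no toxicity), and curves were fitted and classified.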
Numbers without * were called inactive; [ ] = remark or other dose. Unless noted, the call rests on the fitted dose curve; in most records, active means well fitted curve in the direction sought with a large enough effect; inconclusive means small, poorly fitted or top-dose-only effect, or another doubt; inactive means no such curve, though single readings can be large; an effect the other way counts as inactive or inconclusive.

What do the screens show for `COc1cc(CNCCc2c[nH]c3ccccc23)ccc1OCc1ccccc1F`?
TGFb inhibitor: inconclusive; IL1B secr inh: -57*; DT40 TDP1 CPT: 18µM*; DT40 TDP1 no CPT: inconclusive; TDP1 inh: 8%; HepG2 tox: 13µM*

Results for O=C(Nc1ccccn1)c1c(O)c2cccc3c2n(c1=O)CCC3 ?
TGFb inhibitor: 0%; IL1B secr inh: 19; DT40 TDP1 CPT: 15µM*; DT40 TDP1 no CPT: 15µM*; TDP1 inh: 5%; HepG2 tox: 6%

What do the screens show for `O=C(CSc1nnc2ccccn12)Nc1cccc(S(=O)(=O)N2CCOCC2)c1`?
TGFb inhibitor: -3%; IL1B secr inh: 7; DT40 TDP1 CPT: -3%; DT40 TDP1 no CPT: -3%; TDP1 inh: -4%; HepG2 tox: 0%

What do the screens show for `COc1ccccc1NC(=S)N/N=C/c1cccc(C)c1`?
TGFb inhibitor: inconclusive; IL1B secr inh: 10; DT40 TDP1 CPT: inconclusive; DT40 TDP1 no CPT: inconclusive; TDP1 inh: 3%; HepG2 tox: -31%

How did CCC1=NN(C(=O)C(=O)Nc2ccc(Br)cc2)C(O)(C(F)(F)F)C1 (configuration not stated) do in these assays?
TGFb inhibitor: inconclusive; IL1B secr inh: 44; DT40 TDP1 CPT: -12%; DT40 TDP1 no CPT: -3%; TDP1 inh: 5%; HepG2 tox: -23%

What do the screens show for `Cc1ccc(Cl)c(NC(=O)COC(=O)c2nn(C)c(=O)c3ccccc23)c1Cl`?
TGFb inhibitor: -1%; IL1B secr inh: -11; DT40 TDP1 CPT: 21%; DT40 TDP1 no CPT: -8%; TDP1 inh: 0%; HepG2 tox: -3%

What do the screens show for `O=C(Nc1cccc(-c2nc3cccnc3s2)c1)c1cccc(Br)c1`?
TGFb inhibitor: -7%; DT40 TDP1 CPT: 8.2µM*; DT40 TDP1 no CPT: 8.2µM*; TDP1 inh: -3%; HepG2 tox: 11%

What do the screens show for `CCOc1ccc(-c2nc(CNC(=O)Nc3ccccc3)c(C)o2)cc1`?
TGFb inhibitor: 12%; DT40 TDP1 CPT: -26%; DT40 TDP1 no CPT: -13%; TDP1 inh: 4%; HepG2 tox: -4%

How did c1ccc(C[C@H]2COc3c4ccccc4nn32)cc1 do in these assays?
IL1B secr inh: -10; DT40 TDP1 CPT: 12%; DT40 TDP1 no CPT: -17%

How did CN(C)CCCN(C(=O)c1ccc(S(=O)(=O)N(C)Cc2ccccc2)cc1)c1nc2c(F)cccc2s1 do in these assays?
TGFb inhibitor: -11%; IL1B secr inh: -96*; DT40 TDP1 CPT: inconclusive; DT40 TDP1 no CPT: -7%; TDP1 inh: 9%; HepG2 tox: -15%

Results for CC(O)(c1cccnc1)c1nc(/C=C/c2ccccc2)cs1 (configuration not stated) ?
TGFb inhibitor: 3%; IL1B secr inh: 41; DT40 TDP1 CPT: inconclusive; DT40 TDP1 no CPT: 21µM*; HepG2 tox: -46%

How did COc1ccc(-c2cn3cccnc3n2)cc1NC(=O)Cc1ccccc1 do in these assays?
TGFb inhibitor: -13%; DT40 TDP1 CPT: -27%; DT40 TDP1 no CPT: inconclusive; TDP1 inh: 5%; HepG2 tox: 2%

What do the screens show for `Cn1c(NCc2c[nH]c3ccccc23)nc2ccccc21`?
TGFb inhibitor: inconclusive; IL1B secr inh: -92*; DT40 TDP1 CPT: inconclusive; DT40 TDP1 no CPT: inconclusive; TDP1 inh: 6%; HepG2 tox: -31%

How did O=C(COc1ccccc1F)NC1CC(=O)N(c2ccc3c(c2)OCCO3)C1 (configuration not stated) do in these assays?
TGFb inhibitor: 0%; DT40 TDP1 CPT: -20%; DT40 TDP1 no CPT: -6%; TDP1 inh: -3%; HepG2 tox: -1%

Results for CN1CCN(c2ccccc2NC(=O)c2ccc([N+](=O)[O-])o2)CC1 ?
TGFb inhibitor: inconclusive; IL1B secr inh: -9; DT40 TDP1 CPT: 7.3µM*; DT40 TDP1 no CPT: 9.2µM*; TDP1 inh: -1%; HepG2 tox: 2.5µM*

Results for Cc1ccccc1NS(=O)(=O)c1ccc2[nH]cc(C(=O)NCCc3ccccc3)c(=O)c2c1 ?
TGFb inhibitor: 20µM*; DT40 TDP1 CPT: inconclusive; DT40 TDP1 no CPT: inconclusive; TDP1 inh: inconclusive; HepG2 tox: -42%

Results for CCc1ccc2nc(N(CCN(CC)CC)C(=O)c3ccco3)sc2c1 ?
TGFb inhibitor: -12%; DT40 TDP1 CPT: 21µM*; DT40 TDP1 no CPT: inconclusive; TDP1 inh: 10%; HepG2 tox: -26%

Results for CCOC(=O)C1=C(c2ccccc2)NC(=S)NC1c1ccc(C)c([N+](=O)[O-])c1 (configuration not stated) ?
TGFb inhibitor: -23%; IL1B secr inh: 57; DT40 TDP1 CPT: 23µM*; DT40 TDP1 no CPT: 16µM*; TDP1 inh: 0%; HepG2 tox: -11%

Results for CC(=O)Nc1ccc(CNc2nc(NCC3CC3)nc3ccsc23)cc1 ?
TGFb inhibitor: -1%; IL1B secr inh: -105*; DT40 TDP1 CPT: 18µM*; DT40 TDP1 no CPT: inconclusive; HepG2 tox: -30%

What do the screens show for `CCOc1ccc2nc(SCC(=O)NCc3ccc(OC)c(OC)c3)[nH]c2c1`?
TGFb inhibitor: -1%; IL1B secr inh: -7; DT40 TDP1 CPT: 15µM*; DT40 TDP1 no CPT: inconclusive; TDP1 inh: -1%; HepG2 tox: -3%

What do the screens show for `COc1ccccc1CNC(=O)Cn1cccc1C(=O)c1ccccc1C`?
TGFb inhibitor: 5%; IL1B secr inh: -8; DT40 TDP1 CPT: -22%; DT40 TDP1 no CPT: -6%; TDP1 inh: 5%; HepG2 tox: -1%

What do the screens show for `Cc1ccc(SC/C(O)=C(\C#N)c2nc3ccccc3s2)cc1`?
TGFb inhibitor: 25µM*; IL1B secr inh: 0; DT40 TDP1 CPT: inconclusive; DT40 TDP1 no CPT: inconclusive; TDP1 inh: 6%; HepG2 tox: -23%

How did Nc1ncnc2c1ncn2C1O[C@H](CO)[C@@H](O)[C@@H]1O (some centres not stated) do in these assays?
TGFb inhibitor: 3%; IL1B secr inh: 16; DT40 TDP1 CPT: 0.46µM*; DT40 TDP1 no CPT: 0.21µM*; HepG2 tox: 26%

Results for CCCCN(C)C(=O)c1sc(=O)n(Cc2ccccc2C#N)c1C ?
TGFb inhibitor: 3%; IL1B secr inh: -7; DT40 TDP1 CPT: 13µM*; DT40 TDP1 no CPT: inconclusive; HepG2 tox: 33%

How did Cc1ccc(-c2nc3scc(CCNS(=O)(=O)c4ccc(F)c(C)c4)n3n2)cc1 do in these assays?
TGFb inhibitor: inconclusive; DT40 TDP1 CPT: inconclusive; DT40 TDP1 no CPT: 21µM*; TDP1 inh: 3%; HepG2 tox: -32%

Compound activity: PubChem, National Center for Advancing Translational Sciences (NCATS)
